Records with an inconclusive call do not appear. Calls of active or inactive are those of the source. Calls come from the whole dose curve; as a rule, active = well fitted curve in the direction sought with a large enough effect; inconclusive = small, poorly fitted or top-dose-only effect, or another doubt; inactive = no such curve, though single readings can be large; an effect the other way counts as inactive or inconclusive.
Legend:
[1] = qHTS of pediatric cancer cell lines to identify multiple opportunities for drug repurposing: Primary screen for NB-EBc1 cells (AID 1347095)
Method in brief: (§1)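 ATP-based luminescence (CellTiter-Glo) quantifies viability after a 48-hour exposure. Compounds are dosed across 8 or 11 final concentrations; DMSO and 2.3 µM bortezomib serve as controls.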

[2] = qHTS of pediatric cancer cell lines to identify multiple opportunities for drug repurposing: Primary screen for Saos-2 cells (AID 1347097); note: nearly all actives have a fitted effect of over 40% in size
Method in brief: as §1

[3] = qHTS of pediatric cancer cell lines to identify multiple opportunities for drug repurposing: Primary screen for SK-N-SH cells (AID 1347098); note: nearly all actives have a fitted effect of over 65% in size
Method in brief: (§2)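 Cells (500-1,000/well) rested 5 h, then received compounds for 48 h; metabolically active cells were measured by CellTiter-Glo luminescence. Final concentrations spanned up to 46 µM (MIPE, 11-point) or 0.59 nM-46 µM (NPC, 8-point) in primary screens, 11-point in follow-ups.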

[4] = qHTS of pediatric cancer cell lines to identify multiple opportunities for drug repurposing: Primary screen for LAN-5 cells (AID 1347100)
Method in brief: (§3)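 Viability after 48 h compound treatment at 37C, 500-1,000 cells/well, read as ATP luminescence with CellTiter-Glo. Primary screens used 11-point (MIPE, 0.78 nM-46 µM) or 8-point (NPC, 0.59 nM-46 µM) final concentrations; follow-up screens used 11-point dilutions.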

[5] = qHTS of pediatric cancer cell lines to identify multiple opportunities for drug repurposing: Primary screen for BT-12 cells (AID 1347101); note: nearly all actives have a fitted effect of over 25% in size
Method in brief: as §2

[6] = qHTS of pediatric cancer cell lines to identify multiple opportunities for drug repurposing: Primary screen for OHS-50 cells (AID 1347103); note: nearly all actives have a fitted effect of over 40% in size
Method in brief: as §2

[7] = qHTS of pediatric cancer cell lines to identify multiple opportunities for drug repurposing: Primary screen for RD cells (AID 1347104); note: nearly all actives have a fitted effect of over 55% in size
Method in brief: as §1

[8] = qHTS of pediatric cancer cell lines to identify multiple opportunities for drug repurposing: Primary screen for NB1643 cells (AID 1347099); note: nearly all actives have a fitted effect of over 50% in size
Method in brief: as §1

[9] = qHTS of pediatric cancer cell lines to identify multiple opportunities for drug repurposing: Primary screen for Rh18 cells (AID 1347102); note: nearly all actives have a fitted effect of over 65% in size
Method in brief: as §3
Potency is the fitted concentration of half-maximal effect.

SMILES | Potency [1] | Potency [2] | Potency [3] | Potency [4] | Potency [5] | Potency [6] | Potency [7] | Potency [8] | Potency [9]
COc1cc(C)c(Sc2cnc(NC(=O)c3ccc(CNC(C)C(C)C)cc3)s2)cc1C(=O)N1CCN(C(C)=O)CC1 (configuration not stated) | 18.7 µM (active) | inactive | 12.1 µM (active) | 2.64 µM (active) | 24.3 µM (active) | 2.43 µM (active) | 14.8 µM (active) | – | –
Cc1nc(N)ncc1-c1nc(N2CCOCC2)c2sc(C(C)(C)O)cc2n1 | 0.59 µM (active) | 0.833 µM (active) | 1.21 µM (active) | 1.32 µM (active) | – | 0.0685 µM (active) | 1.48 µM (active) | 0.469 µM (active) | 1.18 µM (active)
COc1cc(Nc2ncc(F)c(Nc3ccc4c(n3)N(COP(=O)(O)O)C(=O)C(C)(C)O4)n2)cc(OC)c1OC | 0.935 µM (active) | 1.18 µM (active) | 4.29 µM (active) | 1.87 µM (active) | – | 1.22 µM (active) | 3.32 µM (active) | 0.187 µM (active) | 1.87 µM (active)
COc1ccc(OC)c(-c2nnc3ccc(-c4ccc(OC)c(O[C@@H]5CCOC5)c4)nn23)c1 | inactive | 29.6 µM (active) | 30.4 µM (active) | 26.4 µM (active) | 9.68 µM (active) | 17.2 µM (active) | 16.6 µM (active) | 18.7 µM (active) | 13.2 µM (active)
CC(C)c1cc(-c2n[nH]c(=O)n2-c2ccc3c(ccn3C)c2)c(O)cc1O | 0.0935 µM (active) | 0.118 µM (active) | 0.242 µM (active) | 0.0662 µM (active) | – | 0.153 µM (active) | 0.059 µM (active) | 0.0662 µM (active) | 0.0833 µM (active)
CC(=O)c1c(C)c2cnc(Nc3ccc(N4CCNCC4)cn3)nc2n(C2CCCC2)c1=O | 20.9 µM (active) | 18.7 µM (active) | 24.1 µM (active) | 18.7 µM (active) | – | 19.3 µM (active) | 18.7 µM (active) | 16.6 µM (active) | 23.5 µM (active)
Nc1nc(-c2nn(Cc3ccccc3F)c3ncccc23)nc(N)c1N1CCOCC1 | inactive | inactive | inactive | inactive | inactive | – | inactive | inactive | inactive
Cc1cc(Nc2ncnc3ccc(-c4ccc(CNCCS(C)(=O)=O)o4)cc23)ccc1Oc1ccn2ncnc2c1 | 4.18 µM (active) | 2.09 µM (active) | 21.5 µM (active) | 14.8 µM (active) | 6.85 µM (active) | 1.22 µM (active) | 16.6 µM (active) | 16.6 µM (active) | 20.9 µM (active)
CC(C)(O)c1cc2nc(-c3cnc(N)nc3)nc(N3CCOCC3)c2s1 | 0.0935 µM (active) | 0.235 µM (active) | 8.57 µM (active) | 0.372 µM (active) | – | 0.0306 µM (active) | 0.209 µM (active) | 0.187 µM (active) | 0.372 µM (active)
COc1ccc2c(OCc3nnc4ccc(-c5ccccc5)nn34)ccnc2c1 | inactive | inactive | inactive | inactive | inactive | inactive | inactive | inactive | inactive
COC(=O)C[C@](O)(CCCC(C)(C)O)C(=O)O[C@@H]1C(OC)=C[C@]23CCCN2CCc2cc4c(cc2[C@H]13)OCO4 | inactive | 18.7 µM (active) | inactive | inactive | inactive | inactive | inactive | – | inactive
CC1(C)CC(=O)c2c(C(F)(F)F)nn(-c3ccc(C(N)=O)c(NC4CCC(OC(=O)CN)CC4)c3)c2C1 (configuration not stated) | 0.296 µM (active) | 0.264 µM (active) | 0.482 µM (active) | 0.187 µM (active) | – | 0.306 µM (active) | 0.187 µM (active) | 0.235 µM (active) | 0.418 µM (active)
C[C@]1(CO)CN(c2cc(C(=O)Nc3ccc4c(c3)-c3c(c(C(N)=O)nn3-c3ccc(F)cc3)CC4)c(Cl)cn2)C[C@@]1(C)CO | 5.9 µM (active) | 16.6 µM (active) | 19.2 µM (active) | 5.26 µM (active) | – | 10.9 µM (active) | – | 5.9 µM (active) | 18.7 µM (active)
COc1cc(OC2CCN(C)CC2)ccc1Nc1ncc2c(n1)n(C1CCCC1)c(=O)n2C | 8.33 µM (active) | 18.7 µM (active) | 12.1 µM (active) | 13.2 µM (active) | – | 19.3 µM (active) | 18.7 µM (active) | 10.5 µM (active) | 20.9 µM (active)
CC(C)c1cc(C(=O)N2Cc3ccc(CN4CCN(C)CC4)cc3C2)c(O)cc1O | 0.132 µM (active) | 0.935 µM (active) | 0.482 µM (active) | 0.209 µM (active) | – | 0.769 µM (active) | 0.209 µM (active) | 0.187 µM (active) | 0.526 µM (active)
CNC(=O)c1cc(Oc2ccc(NC(=O)Nc3cc(C(C)(C)C)nn3-c3ccc4ncccc4c3)c(F)c2)ccn1 | 2.35 µM (active) | 16.6 µM (active) | 19.2 µM (active) | – | 24.3 µM (active) | 27.3 µM (active) | 10.5 µM (active) | 4.69 µM (active) | 20.9 µM (active)
CC(=O)Nc1nc(C)c(-c2ccc(Cl)c(S(=O)(=O)NCCO)c2)s1 | 3.72 µM (active) | 2.96 µM (active) | 2.41 µM (active) | 5.9 µM (active) | – | 0.544 µM (active) | 4.18 µM (active) | 3.32 µM (active) | 7.43 µM (active)
NC1(Cc2ccc(Cl)cc2)CCN(c2ncnc3[nH]ccc23)CC1 | 11.8 µM (active) | 5.26 µM (active) | 27.1 µM (active) | 18.7 µM (active) | – | 6.11 µM (active) | 11.8 µM (active) | 20.9 µM (active) | –

SMILES | Potency [1] | Potency [2] | Potency [3] | Potency [4] | Potency [5] | Potency [6] | Potency [7] | Potency [8] | Potency [9]
COc1cc(=C2C=c3ccccc3=N2)[nH]c1=Cc1[nH]c(C)cc1C | 0.743 µM (active) | 4.69 µM (active) | 19.2 µM (active) | 5.9 µM (active) | 6.85 µM (active) | 7.69 µM (active) | 2.96 µM (active) | 14.8 µM (active) | 10.5 µM (active)
O=C(CCCCCCC(=O)Nc1ccc([C@H]2O[C@@H](CSc3nc(-c4ccccc4)c(-c4ccccc4)o3)C[C@@H](c3ccc(CO)cc3)O2)cc1)NO | 8.33 µM (active) | inactive | 27.1 µM (active) | 8.33 µM (active) | 21.7 µM (active) | 15.3 µM (active) | 16.6 µM (active) | 7.43 µM (active) | 10.5 µM (active)
C[C@@]12O[C@@H](C[C@]1(O)CO)n1c3ccccc3c3c4c(c5c6ccccc6n2c5c31)CNC4=O | 1.18 µM (active) | 3.32 µM (active) | 1.92 µM (active) | 0.132 µM (active) | 8.63 µM (active) | 0.217 µM (active) | 6.62 µM (active) | 1.66 µM (active) | 3.32 µM (active)
Cc1cc(N2CCOCC2)cc2[nH]c(-c3c(NC[C@@H](O)c4cccc(Cl)c4)cc[nH]c3=O)nc12 | 0.59 µM (active) | 0.0833 µM (active) | 0.215 µM (active) | 0.296 µM (active) | 24.3 µM (active) | 0.0968 µM (active) | 0.59 µM (active) | 0.332 µM (active) | 18.7 µM (active)
CCN1CCN(CC(=O)Nc2ccc(-c3cccc4c(=O)cc(N5CCOCC5)oc34)c3sc4ccccc4c23)CC1 | 1.18 µM (active) | 2.96 µM (active) | 6.07 µM (active) | 0.833 µM (active) | – | 0.172 µM (active) | 0.743 µM (active) | – | 1.18 µM (active)
Nc1cc(C(F)(F)F)c(-c2cc(N3CCOCC3)nc(N3CCOCC3)n2)cn1 | 0.166 µM (active) | – | 0.482 µM (active) | 0.469 µM (active) | 1.22 µM (active) | 0.153 µM (active) | 0.743 µM (active) | 0.296 µM (active) | 0.59 µM (active)
Cc1cc(C(=O)N2CCN(c3cccc(Cl)c3)CC2)n(-c2ccccc2)n1 | 0.0662 µM (active) | 0.118 µM (active) | – | 0.743 µM (active) | 6.85 µM (active) | 1.37 µM (active) | – | – | inactive
COc1cc(C(=O)N2CCC(N3CCN(C)CC3)CC2)ccc1Nc1ncc2c(n1)N(C)c1ccccc1C(=O)N2C | 16.6 µM (active) | – | 21.5 µM (active) | 5.26 µM (active) | – | 7.69 µM (active) | 14.8 µM (active) | 9.35 µM (active) | 11.8 µM (active)
COc1cc2ncn(-c3cc(OCc4ccccc4C(F)(F)F)c(C(N)=O)s3)c2cc1OC | 4.69 µM (active) | – | 24.1 µM (active) | – | 21.7 µM (active) | 1.22 µM (active) | 1.66 µM (active) | – | –
Cc1cccc(C=NNc2cc(N3CCOCC3)nc(OCCc3ccccn3)n2)c1 | 1.32 µM (active) | – | 24.1 µM (active) | – | – | 24.3 µM (active) | – | 16.6 µM (active) | –
O=C(O)[C@H](Cc1c[nH]c2ccccc12)N1C(=O)c2ccccc2C1=O | inactive | inactive | – | inactive | inactive | – | inactive | – | inactive
COc1cc(C(=O)NS(=O)(=O)c2ccccc2C)ccc1Cc1cn(C)c2ccc(NC(=O)OC3CCCC3)cc12 | inactive | 20.9 µM (active) | – | – | – | 21.7 µM (active) | 37.2 µM (active) | – | 26.4 µM (active)
C[C@@H]1COC(Nc2ccc3ncnc(Nc4ccc(OCc5nccs5)c(Cl)c4)c3c2)=N1 | 2.64 µM (active) | – | – | 16.6 µM (active) | 24.3 µM (active) | 21.7 µM (active) | 14.8 µM (active) | 4.69 µM (active) | –
CCNC(=O)Nc1ccc2ncc(Nc3ccc(C)cc3)nc2n1 | 18.7 µM (active) | 18.7 µM (active) | – | 0.935 µM (active) | – | 24.3 µM (active) | – | – | –
CC(C)=CCCC(C)=CCCC(C)=CCSc1ccccc1C(=O)O | 5.9 µM (active) | 3.72 µM (active) | – | – | – | 1.53 µM (active) | – | inactive | 11.8 µM (active)
COc1ccc2c(c1)CC[C@@H](CN(C)CC(=O)O)[C@H]2c1ccccc1 | 0.662 µM (active) | 2.09 µM (active) | – | 1.05 µM (active) | – | 4.32 µM (active) | – | – | –
COc1ccc(F)c(F)c1C(=O)c1cnc(NC2CCN(S(C)(=O)=O)CC2)nc1N | 0.296 µM (active) | – | 2.71 µM (active) | – | 3.43 µM (active) | 3.06 µM (active) | 5.26 µM (active) | – | –
